Screening results from PubChem BioAssay.
MPTP inh: blocks calcium-induced mitochondrial swelling; isolated mouse mitochondria, Ca2+ swelling absorbance, 30 min; inhibition, % at 10 µM; 360,000 compounds, 1.4% hits; AID 602449;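 active means inhibition of 50% or more, scaled per plate between neutral and stimulator controls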;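 further: 0% = DMSO wells given calcium and 100% = 1 mM EGTA wells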
F508del corr: correctors of CFTR F508del function in bronchial epithelial cells; activity (quench increase), % at 7.58 µM; CFBE cells, YFP halide quenching; stimulated with forskolin plus potentiator P3; % fluorescence drop versus neutral controls; 350,000 compounds, 0.36% hits;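 active means mean added fluorescence quench of at least 8% versus neutral control, with both replicates also reaching 8%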;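 further: cells transiently co-express mutant CFTR-F508del with the halide-sensitive YFP; corrector assay measuring rescue of mutant channel to the surface after 24 h compound exposure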
ATG4B inh: inhibitors of human ATG4B cysteine protease; inhibition, % at 8.33 µM; ATG4B cleavage of LC3-PLA2, NBD-HPC fluorescence, 1 h; 340,000 compounds, 0.51% hits; Q9Y4P1; in the data active means inhibition above about 40%
CendR NRP1 mod: alters CendR peptide binding to human NRP-1; 360,000 compounds, 0.85% hits; FAM-RPARPAR peptide binding to NRP-1, fluorescence polarization; inhibition, % at 25 µM; O14786; AID 602438;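 active means inhibition or corrected inhibition above about 18%, plus a signal ratio from 0.5 to 1.5, limit read from the data, passing the limit was not always enough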
Target sequence (O14786 whole entry, looked up): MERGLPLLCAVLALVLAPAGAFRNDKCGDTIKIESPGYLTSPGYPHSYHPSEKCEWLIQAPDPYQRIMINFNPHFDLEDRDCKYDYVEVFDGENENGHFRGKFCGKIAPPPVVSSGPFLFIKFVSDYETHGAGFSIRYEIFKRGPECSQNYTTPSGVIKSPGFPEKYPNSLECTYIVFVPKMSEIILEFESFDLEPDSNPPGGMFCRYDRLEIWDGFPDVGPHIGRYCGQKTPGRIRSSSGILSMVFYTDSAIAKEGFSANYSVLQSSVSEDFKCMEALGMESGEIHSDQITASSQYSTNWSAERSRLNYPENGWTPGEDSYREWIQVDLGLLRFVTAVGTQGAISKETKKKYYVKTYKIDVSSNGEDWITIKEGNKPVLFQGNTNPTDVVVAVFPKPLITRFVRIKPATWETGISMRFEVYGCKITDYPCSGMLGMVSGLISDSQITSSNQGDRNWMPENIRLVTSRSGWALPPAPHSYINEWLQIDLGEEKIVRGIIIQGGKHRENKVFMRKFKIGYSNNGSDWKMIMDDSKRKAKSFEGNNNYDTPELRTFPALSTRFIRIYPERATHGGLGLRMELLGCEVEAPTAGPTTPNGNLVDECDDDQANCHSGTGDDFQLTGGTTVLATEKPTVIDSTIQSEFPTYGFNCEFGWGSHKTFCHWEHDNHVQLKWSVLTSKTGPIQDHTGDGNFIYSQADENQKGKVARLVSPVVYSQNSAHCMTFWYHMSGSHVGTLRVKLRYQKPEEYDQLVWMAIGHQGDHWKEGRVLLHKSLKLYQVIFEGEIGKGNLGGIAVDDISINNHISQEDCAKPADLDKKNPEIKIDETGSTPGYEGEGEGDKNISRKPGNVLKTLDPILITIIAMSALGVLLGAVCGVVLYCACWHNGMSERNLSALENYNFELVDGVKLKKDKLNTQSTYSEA
SKN-1 block: blocks SKN-1 activity in C. elegans. AID 624304. 360,000 compounds, 0.49% hits. inhibition, % at 21.8 µM. C. elegans VP596 Pgst-4::GFP/RFP ratio, acrylamide-induced, 24 h;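 active means interference check ratio from 0.5 to 1.5 plus GFP to RFP signal ratio inhibition reaching or exceeding a fixed threshold, cut at about 30% in these data, passing the limit was not always enough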
MPTP counter: Rhodamine 123 counter-screen of mitochondrial pore hits; shares compounds with MPTP inh; isolated mitochondria, membrane potential, Rhodamine 123 fluorescence; inhibition, % at 10 µM; 5,000 compounds, 78% hits; in the data active means inhibition above about 22%;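 further: 0% = DMSO vehicle and 100% = positive control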
MPTP abs DR: MPTP inhibition, dose response swelling confirmation; shares compounds with MPTP inh; isolated mitochondria swelling, absorbance; IC50, µM; 780 compounds, 58% hits; AID 651561; in the data active means IC50 below about 20 µM
MPTP counter DR: active in counter-screen for permeability transition pore inhibitors. IC50, µM. shares compounds with MPTP inh. AID 651564. 780 compounds, 49% hits. isolated mitochondria counterscreen, fluorescence read-out; in the data active means IC50 below about 80 µM
* marks the source's active call; other numbers are inactive results; i = inactive; x = not tested or not shown; ! = not confirmed by another sample. Hits are enriched below; roughly 2.7% of the tested compounds scored in any of these assays.

SMILES	MPTP inh	F508del corr	ATG4B inh	CendR NRP1 mod	SKN-1 block	MPTP counter	others
O=C(NC(=S)N1CCCCCC1)c1ccccc1	-2	1	5	16	19	x
O=C(Nc1ccc(Cl)cc1)Nc1nnc(CSCc2ccccc2Cl)s1	79*	2	-6	0	6	57*
O=C(Nc1cc(Cl)ccc1O)c1snnc1-c1ccccc1	94*	x	-3	11	0	91*
COc1ccc2ccccc2c1/C=N/Nc1ccc(Cl)c(C(=O)O)c1	2	2	8	-5	13	x
C/C(=N\NC(=O)c1cc(O)ccc1O)c1cccc(NC(=O)c2ccc(Cl)cc2)c1	-2	2	-5	11	10	x
COc1ccc(S(=O)(=O)N(C)C[C@H]2OCCCC[C@H](C)Oc3ccc(N(C)C)cc3C(=O)N([C@@H](C)CO)C[C@H]2C)cc1	x	0	x	x	x	x
CN1CCN(CC(=O)N2c3ccccc3C(C)(c3ccccc3)CC2(C)C)CC1 (stereo not given)	74*	x	-3	6	-2	-9	MPTP abs DR=i;MPTP counter DR=>80
COCC#Cc1cnc2c(c1)C(=O)N([C@H](C)CO)C[C@H](C)[C@H](CN(C)S(=O)(=O)c1ccccc1)O2	x	0	x	x	x	x
COc1ccc(C2=NCC(CSc3nnc(-c4ccc5c(c4)OCO5)o3)S2)cc1 (stereo not given)	58*	x	-17	-2	-4	81*
Cc1ccc(S(=O)(=O)Nc2cccc3c2O[C@@H](CN(C)Cc2ccc(C(=O)O)cc2)[C@H](C)CN([C@H](C)CO)C3=O)cc1	x	-3	x	x	x	x
c1ccc(C[n+]2csc3ccccc32)cc1	-3	-2	0	-8	1	x
C[C@H]1CN([C@@H](C)CO)C(=O)Cc2cc(NC(=O)NC3CCCCC3)ccc2O[C@H]1CN(C)CC1CC1	x	1	x	x	x	x
O=S(=O)(c1ccccc1)N1C[C@@H]2[C@H](c3ccccc31)[C@@H](CO)N2Cc1ccccc1	x	0	x	x	x	x
CCCCNc1nc2c(S(=O)(=O)c3ccccc3)nnn2c2ccccc12	3	-3	-4	2	-2	x
CCc1cc(Cl)c(OC)c(C(=O)NC[C@@H]2CCCN2CC)c1O	78*!	-15	5	10	9	-6	MPTP abs DR=9*;MPTP counter DR=>80
O=C(CSc1nc(-c2cccs2)cc(C(F)(F)F)n1)Nc1cc(OCC(F)(F)F)cc([N+](=O)[O-])c1	100*	x	-2	-9	5	79*
CC(=O)/C(C#N)=C1\NC(=O)C(Cc2ccccc2)S1 (stereo not given)	2	x	0	-6	-21	x
CCOC(=O)c1cn[nH]c1NC(=S)Nc1ccc(Cl)cc1	66*	-2	-5	2	8	65*
COc1ccccc1NS(=O)(=O)c1ccc(Cl)c(NC(=O)c2sc3cc(Cl)ccc3c2Cl)c1	0	2	1	-16	2	x
CCn1nc(C)cc1C(=O)n1nc(C)c(Sc2ncccn2)c1C	69*	0	3	3	-10	27*
CCOc1ccc2[nH]c3c(NCCC(C)C)ncnc3c2c1	78*	-4	9	-2	-2	67*
Cc1ccc2nc(-c3cccc(SC4CCCCC4)c3)c(NCc3ccccc3)n2c1	12	-1	26	5	-3	x
CCC(C)c1ccc(O)c(NC(=O)c2cncc(Br)c2)c1 (stereo not given)	77*	2	2	-4	1	64*
S=C(NCc1cccs1)NCC1CCCO1 (stereo not given)	0	1	16	-18	-9	x
CCCCN1C(=N)N([C@@H](CCC)CN2CCC[C@H]2CN2C(N)=NC[C@@H]2Cc2ccccc2)C[C@H]1[C@H](C)CC	81*	2	6	21	-1	-6
SMILES	MPTP inh	F508del corr	ATG4B inh	CendR NRP1 mod	SKN-1 block	MPTP counter	others
Cc1csc(-c2cc(C(=O)NCc3cc(C(F)(F)F)cc(C(F)(F)F)c3)n[nH]2)c1	72*	x	x	-5	8	78*
CCOC(=O)c1ccc2nc(NC(=O)c3ccco3)sc2c1	-4	x	-6	8	20	x
N[C@@H](Cc1ccc(O)c(O)c1)C(=O)O	0	2	6	5	13	x
c1csc(CNc2nc(NCC3CCCCC3)c3sccc3n2)c1	51*	-6	x	-3	1	91*
CCN1[C@H](C(=O)OC)[C@@H](CO)[C@@H]2Cn3c(ccc(C4=CCCCC4)c3=O)[C@@H]21	x	-5	x	x	x	x
CC(C)S(=O)(=O)c1csc(NC(=O)Nc2ccc(Cl)cc2)c1	76*	1	-10	-7	-7	79*
COc1ccc([C@@H](NC(=O)OC(C)(C)C)C(=O)OC(C)(C)C)cc1	0	0	3	23	23	x
C[C@H]1CN([C@@H](C)CO)C(=O)c2cccc(NS(=O)(=O)c3ccc(Cl)cc3)c2O[C@@H]1CN(C)CC1CC1	x	4	x	x	x	x
N#Cc1cc(C(=O)c2cc(Br)ccc2O)cn(C2CCCCC2)c1=O	94*	0	13	-13	5	82*
CC1(c2ccc3ccccc3c2)NC(=O)N(CC(=O)N2CCN(Cc3ccc(C#N)cc3)CC2)C1=O (stereo not given)	57*	x	-10	-2	-10	65*
COc1ccc(CNC(=O)c2cccc3c(-c4cccc(C(N)=O)c4)coc23)cc1OC	86*	-1	x	-10	12	83*
C/C(=N\NC(N)=O)c1cccc(Cl)c1	0	-4	-1	3	10	x
COCC(=O)Nc1ccc2c(c1)OC[C@@H](C)N(C(=O)Cc1cccnc1)C[C@H](C)[C@@H](OC)CN(C)C2=O	x	1	x	x	x	x
CC(C)CNC(=O)COc1ccc(Sc2ccc(OCC(=O)NCC(C)C)cc2)cc1	53*	x	-5	10	2	20	MPTP abs DR=5.4*;MPTP counter DR=>80
COc1ccc(C(CNC(=O)c2ccc(-c3ccccc3)cc2)N(C)C)cc1OC (stereo not given)	80*	2	2	10	-1	-11	MPTP abs DR=19*;MPTP counter DR=>80
O=C(Nc1ccc([N+](=O)[O-])cc1)Nc1cnccn1	69*	-1	-12	-13	2	89*
Cc1ccccc1-c1ccc([C@H]2[C@H](CO)N3CCCCN(C(=O)c4cccnc4)C[C@@H]23)cc1	x	-1	x	x	x	x
Cc1ccc(OCCSCc2nnc(NC(=O)Nc3cccc(Cl)c3)s2)cc1	93*	x	-10	-20	7	85*
CCOC(=O)c1ccc(NC(=O)CCc2nc(-c3ccc(Cl)cc3)no2)cc1	97*	x	-12	2	-15	81*
